# Hits are enriched below; roughly 11% of the tested compounds scored in any of these assays.
# GoLoco inh red: qHTS Assay for Inhibitors of RGS12 GoLoco Motif Activity (Red Fluorophore) | Guanine nucleotide-binding protein G(i) subunit alpha-1 (Homo sapiens), P63096 | Gai1:RGS12 GoLoco peptide FP, rhodamine, 10 min | Potency, µM (top dose mostly 61.6 µM), for the others: top-dose activity, negative = inhibition, most hits filed as inhibitors | actives 0.44% (n = 230,000); active = well fitted inhibition curve with a large enough effect, not every such curve was filed as active; inactive = no such curve, though single readings can be large or run the other way; note: potency is the fitted concentration of half-maximal effect; % is set by controls: 0 for no effect and ±100 for the full control effect; nearly all actives have a fitted effect of over 30% in size
# HTT ATP protect: qHTS Multiplex Assay to Identify Dual Action Probes in a Cell Model of Huntington: Cytoprotection (ATP) | PC12 HTT-Q103 induced, cytoprotection, ATP luminescence, 40 h | Potency, µM (series often up to 56.4 µM), inactives show cytoprotection (ATP increase), hits mostly activators | actives 0.14% (n = 230,000) | AID 1471, 2008; note: potency is the fitted concentration of half-maximal effect; % of control where 0% means no effect; nearly all actives have a fitted effect of over 45% in size
#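 Compounds added alongside 100 nM tebufenozide, which induces toxic Q103 huntingtin exon 1-GFP in stable PC12 cells; surviving cells quantified by luminescent ATP measurement. Medium: phenol red-free DMEM, 5% equine and 5% calf serum.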
# PNC assembly inh: High Content Assay for Compounds that inhibit the Assembly of the Perinucleolar Compartment. actives 3.1% (n = 140,000). AID 2417, 2010. PC3M PTB-GFP, PNC prevalence imaging, 16 h; active compounds read low. activity change (PNC), negative = inhibition, % at 10 µM;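 active = readout at or below -70, meaning at least 70% loss of cells showing the perinucleolar compartment, a nuclear body marking cancer cells; inconclusive = readout between -30 and a set limit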;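 note: plate controls were DMSO wells for no effect and camptothecin positive control wells for full effect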
#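 PC3M cells stably expressing PTB-GFP, 750–1000 cells/well, treated 16 h at 37 °C with compound (23 nl of library stock), in duplicate. After paraformaldehyde fixation and Hoechst stain, imaged at 20x; PNC prevalence scored by image analysis.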
# ALDH1A1 inh: qHTS Assay for Inhibitors of Aldehyde Dehydrogenase 1 (ALDH1A1). Aldehyde dehydrogenase 1A1 (Homo sapiens), P00352. Purified ALDH1A1, NADH fluorescence, propionaldehyde substrate. Potency, µM (titrated, usually from 75.3 µM), for the others: at the highest dose activity, negative = inhibition, actives largely listed as inhibitors. actives 7.3% (n = 220,000). AID 1030, 2008; active = well fitted inhibition curve with a large enough effect, not every such curve was filed as active; inconclusive = small, poorly fitted or top-dose-only effect, or another doubt; inactive = no such curve, though single readings can be large or run the other way;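 note: potency is the fitted concentration of half-maximal effect; plate controls were no enzyme wells and a reference inhibitor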
# Target sequence (P00352 whole entry, looked up): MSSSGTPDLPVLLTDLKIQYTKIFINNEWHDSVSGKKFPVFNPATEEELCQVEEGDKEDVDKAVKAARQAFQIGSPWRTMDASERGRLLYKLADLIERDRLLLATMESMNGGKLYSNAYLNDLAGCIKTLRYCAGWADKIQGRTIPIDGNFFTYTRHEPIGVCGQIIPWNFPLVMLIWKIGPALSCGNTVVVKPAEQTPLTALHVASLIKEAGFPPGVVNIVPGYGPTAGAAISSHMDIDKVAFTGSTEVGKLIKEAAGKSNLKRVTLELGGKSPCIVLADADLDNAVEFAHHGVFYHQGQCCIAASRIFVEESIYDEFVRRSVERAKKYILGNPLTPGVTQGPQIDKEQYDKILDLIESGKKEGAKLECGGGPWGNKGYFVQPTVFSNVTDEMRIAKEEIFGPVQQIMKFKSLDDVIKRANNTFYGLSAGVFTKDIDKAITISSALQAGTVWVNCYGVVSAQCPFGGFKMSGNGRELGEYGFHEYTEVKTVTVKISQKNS
# HPGD block: qHTS Assay for Inhibitors of HPGD (15-Hydroxyprostaglandin Dehydrogenase); 15-hydroxyprostaglandin dehydrogenase [NAD(+)] (Homo sapiens), P15428; purified HPGD, NADH fluorescence kinetic, PGE2 substrate; Potency, µM, for the others: at the top dose activity change, negative = inhibition, hits mostly inhibitors; actives 4.3% (n = 150,000); AID 894, 2007; active = well fitted inhibition curve with a large enough effect, not every such curve was filed as active; inconclusive = small, poorly fitted or top-dose-only effect, or another doubt; inactive = no such curve, though single readings can be large or run the other way; note: potency is the fitted concentration of half-maximal effect; % is set by controls: 0 for no effect and ±100 for the full control effect
#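 20 nM HPGD preincubated 15 min at room temperature with compound in 50 mM Tris-HCl pH 8, 0.01% Tween 20. Started with 1 mM NAD+ and 30 uM prostaglandin E2; NADH fluorescence (360/450 nm) read 5 times over 30-s intervals, last minus first.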
# HTT aggregate: qHTS Multiplex Assay to Identify Dual Action Probes in a Cell Model of Huntington: Aggregate Formation (GFP). PC12 HttQ103-GFP aggregates, Acumen cytometry, 40 h. Potency, µM (top dose mostly 46.1 µM), for inactives: at the highest dose activity change, negative = inhibition, hits mostly inhibitors. actives 1.1% (n = 220,000); note: potency is the fitted concentration of half-maximal effect; % is set by controls: 0 for no effect and ±100 for the full control effect; nearly all actives have a fitted effect of over 60% in size
#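 Ecdysone-promoter PC12 model expressing HTT exon 1 Q103 fused to GFP, induced by tebufenozide at 100 nM final. Compounds titrated; aggregates sized 1–25 µm scored on a 488 nm laser cytometer.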
# Numbers without * were called inactive; ? = inconclusive; . = no result given; [ ] = dose if it differs, or a comment. Unless noted, calls come from the whole dose curve; as a rule, active = well fitted curve in the direction sought with a large enough effect; inconclusive = small, poorly fitted or top-dose-only effect, or another doubt; inactive = no such curve, though single readings can be large; an effect the other way counts as inactive or inconclusive.
SMILES,GoLoco inh red,HTT ATP protect,PNC assembly inh,ALDH1A1 inh,HPGD block,HTT aggregate
O=C(COC(=O)c1ccc[nH]c1=O)c1ccc(Cl)s1,7%,9%,-23,-10%,-10%,-1%[9.22 µM]
O=S(=O)(c1cccc(-c2nnco2)c1)N1CCCC1,-7%,-27%[10 µM],-107*,-12%,3%,-10%
COc1ccc(OCC(=O)N2CCN(c3nnc(-c4ccc(C)cc4)c4ccccc34)CC2)cc1,11%,-12%[10 µM],.,.,.,-1%[9.22 µM]
COc1ccc(S(=O)(=O)NN=C2CCCCC2)cc1,-2%,-19%,1,0.63µM*,-10%,7%
CCCc1c(C(=O)Nc2ccc(F)cc2C)cnn1-c1ccccc1,-3%,-7%[10 µM],.,?,.,-1%[9.22 µM]
N#Cc1ccc(CN2CC[C@@]3(CCCN(C(=O)c4cccc(F)c4)C3)C2)cc1,3%,-9%,.,-9%,28µM*,.
COC(=O)NC(/C(C(=O)OC)=C(\C)NCc1ccccc1)c1cccc(C)c1 (stereo not given),.,-7%[10 µM],.,11%[13.5 µM],.,.
Cc1cccc(CC(=O)Nc2cc(=O)n(C)c(=O)n2C)c1,8%,-5%,?,?,-1%,-11%
COc1ccccc1OC[C@H](O)CN1CCN(CC(=O)Nc2c(C)cccc2C)CC1,.,1%[1.9 µM],.,.,.,.
Cc1cc(C)cc(OCC(=O)OCc2nnc(-c3ccccc3)o2)c1,3%,-32%,.,4%,.,1%
O=C1NC(c2ccccc2)(C(F)(F)F)C(=O)N1Cc1cccnc1 (stereo not given),2%,2%[0.074 µM],-85*,-14%,-19%,-15%
Cc1cc(NC(=S)Nc2cccc3ccccc23)n[nH]1,-3%,.,.,6.3µM*,.,1%
Cc1ccc(-n2nnnc2SC(C)C(N)=O)c(C)c1 (stereo not given),1%,-6%,33,-2%,-2%,-5%
Cc1ccc(CN2C(=O)C[C@@H](NS(=O)(=O)c3ccc4ccccc4c3)C/C=C\C2c2ccc(C)cc2)cc1 (stereo not given in full),-6%,.,.,22µM*,-7%,.
O=C(Oc1ccccc1)c1ccc(NC(=O)c2ccco2)cc1,3%,0%[0.074 µM],43,18µM*,13µM*,2%
CC1CCCC(NC(=O)COC(=O)c2ccc(N(C)C)cc2)C1C (stereo not given),-4%,-8%,-7,-8%,?,?
N#CCSCC(=O)Nc1ccc(Cl)cc1,-2%,3%,23,?,-28%,-8%
CC(=O)c1ccc(-n2c(SCC(=O)c3c[nH]c4ccccc34)nc3ccccc3c2=O)cc1,-1%,?,?,17%,28µM*,?
O=C(NC1CCCCCCC1)c1ccccc1-c1ccccc1,2%,.,-113*,?,-1%,-7%
CC(C)(C)c1cc(C(c2cccnc2)N2CCN(CCO)CC2)cc(C(C)(C)C)c1O (stereo not given),-2%,-66%[10 µM],3,?,14µM*,?
CCN(CC)c1ccc(/C=C2/SC(=O)N(C(C)C)C2=O)o1,95%,.,?,2.5µM*,-20%,?
Nc1ccc(OC(=O)Nc2ccc(O)cc2)cc1,-4%,7%[10 µM],.,.,.,38%[9.22 µM]
CCN(CCS(=O)(=O)c1ccc(Cl)cc1)C(=O)Nc1ccccc1,10%,4%[10 µM],.,.,.,-8%[9.22 µM]
O=C(O)C1OC(O)C(O)C(O)C1O (stereo not given),3%,-1%[1.9 µM],.,10%,2%,.

# Source: PubChem (National Center for Advancing Translational Sciences (NCATS))
